sEH activator: soluble epoxide hydrolase (human) activation. AID 717. actives 0.04% (n = 91,000). activation, % at 2 µM. purified human sEH enzymatic activity, activator screen; in the data active means activation above about 37%
CYP2C9 inhib: human CYP2C9 inhibition; CYP2C9 Supersomes, luciferin-H conversion, luminescence; inhibition, % at 5 µM; P11712; actives 20% (n = 96,000);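 active means blocking of liver enzyme CYP2C9 beyond about 50% at 5 µM, limit read from the data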
Target sequence (P11712 whole entry, looked up): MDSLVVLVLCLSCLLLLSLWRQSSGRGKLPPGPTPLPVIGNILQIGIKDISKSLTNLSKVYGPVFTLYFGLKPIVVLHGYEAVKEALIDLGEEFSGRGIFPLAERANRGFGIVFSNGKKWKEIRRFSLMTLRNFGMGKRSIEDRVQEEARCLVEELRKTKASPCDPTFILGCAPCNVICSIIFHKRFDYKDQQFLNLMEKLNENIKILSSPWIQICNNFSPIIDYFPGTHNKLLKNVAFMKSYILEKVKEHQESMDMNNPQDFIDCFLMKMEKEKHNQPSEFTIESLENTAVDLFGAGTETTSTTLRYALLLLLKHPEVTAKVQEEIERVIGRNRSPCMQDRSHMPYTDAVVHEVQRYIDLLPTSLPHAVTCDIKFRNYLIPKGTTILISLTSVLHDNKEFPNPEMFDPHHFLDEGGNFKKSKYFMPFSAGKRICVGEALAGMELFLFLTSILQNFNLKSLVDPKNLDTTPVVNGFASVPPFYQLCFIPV
CYP2C9 act: increases human cytochrome P450 2C9 activity | P11712 | recombinant CYP2C9, luciferin-H conversion, luminescence; hits give high values; factor 1 = untreated enzyme, 0 = blocked | activation factor at 5 µM | actives 1.4% (n = 96,000) | AID 1024;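 active means activation factor of 2 or more for CYP2C9 at a 5 µM dose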;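 further: 0 = sulfaphenazole-blocked wells and 1 = vehicle-only wells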
CYP2C19 activ: increases human CYP2C19 enzyme activity | P33261 | 96,000 tested, under 10 active | recombinant CYP2C19, luciferin-H EGE luminescence; hits give high values; 0 = fully inhibited enzyme, 1 = untreated enzyme | activation factor at 5 µM;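 active means activation factor of at least 2 at 5 µM in the primary screen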;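 further: 0 = wells with 2.5 mM tranylcypromine and 1 = vehicle-only wells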
CYP2C19 inh: human CYP2C19 inhibition; P33261; CYP2C19 Supersomes, luciferin-H EGE luminescence, 30 min; inhibition, % at 5 µM; actives 21% (n = 96,000); AID 778;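 active means CYP2C19 inhibition above a set limit at 5 µM in the primary screen, cut at about 50% in these data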;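 further: plate controls were negative control wells for no effect and 2.5 mM tranylcypromine positive control for full effect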
sEH inh: blocks human soluble epoxide hydrolase activity; P34913; recombinant human sEH enzymatic activity assay; inhibition, % at 2 µM; actives 0.34% (n = 91,000); AID 707; in the data active means inhibition above about 80%
* hit, by the source's call; . = no result shown. Hits are enriched below; roughly 27% of the tested compounds scored in any of these assays.

SMILES	sEH activator	CYP2C9 inhib	CYP2C9 act	CYP2C19 activ	CYP2C19 inh	sEH inh
O=C(Nc1sc2c(c1C(=O)NCc1ccco1)CCCC2)c1ccc2c(c1)OCO2	4.6	84.5*	0.2	0.4	63.3*	-0.8
CC1(C)CC(=O)C(C(c2cccnc2)C2C(=O)CC(C)(C)CC2=O)C(=O)C1	6.9	4.0	1	1.2	-19.8	-6.4
COc1cc2c(cc1OC)CN(CC(=O)Nc1ccc(C)cc1)CC2	-4.3	59.8*	0.4	0.4	64.7*	4.8
CCOC(=O)Nc1ccc(S(=O)(=O)Nn2cnnc2)cc1	2.5	30.2	0.7	0.9	11.3	-5.0
O=C(Cn1c(C(F)(F)F)nc2ccccc21)Oc1cccc(C(F)(F)F)c1	0.9	18.8	0.8	0.9	7.5	-0.9
Cc1c(NC(=O)CSc2nc3ccccc3n2C)c(=O)n(-c2ccccc2)n1C	-7.6	-106.0	2.1*	1	1.3	9.2
COc1cccc(C2CC(c3ccc(Cl)cc3)n3nc(N)nc3N2)c1 (stereo unspecified)	12.7	15.7	0.8	0.2	78.0*	-10.8
CCc1ccccc1NC(=O)CSc1nnc([C@@H]2CCCN2C(=O)OC(C)(C)C)o1	7.2	14.3	0.9	0.7	28.7	-3.7
Cc1cnc(C(=O)OCC(=O)c2csc(N3CCCCC3)n2)cn1	.	20.5	0.8	1	1.3	.
COc1ccc(-c2ncccc2O)cc1	4.7	12.2	0.9	1	1.2	-4.5
COc1cc(-c2nc3cnccc3n2C)cc(OC)c1OC	.	1.5	1	1.1	-6.5	.
O=c1c2c3c(sc2n(CCN2CCOCC2)c(=O)n1Cc1ccco1)CCCCC3	.	77.1*	0.2	0.5	50.9*	.
Cc1ccc(N(CC(=O)NCc2ccco2)S(=O)(=O)c2ccccc2)cc1	.	91.6*	0.1	0.1	93.9*	.
COc1cccc(C2C(C(=O)c3cc4cccc(OC)c4o3)=C(O)C(=O)N2c2cc(C)on2)c1OC (stereo unspecified)	6.9	85.2*	0.1	0.9	10.2	-7.7
O=C(COC(=O)C1CCCCC1C(=O)N1CCc2ccccc21)NCc1ccco1 (stereo unspecified)	.	71.1*	0.3	0.1	87.3*	.
O=C1NC2(CCOc3ccccc32)C(=O)N1CC(=O)N(Cc1ccccc1)C1CCS(=O)(=O)C1 (stereo unspecified)	-4.9	22.1	0.8	0.8	16.5	3.7
COc1ccc(N2C(C(C)=O)=NN(c3ccccc3)C2c2cccs2)cc1 (stereo unspecified)	20.7	56.0*	0.4	0.6	43.3	-23.6
COc1ccc(S(=O)(=O)N(CC(=O)NC2CC2)c2ccc(C)cc2)cc1OC	-10.9	13.2	0.9	0	99.1*	5.9
CCOC(=O)C1CCN(c2nnc(N3CCCC3=O)s2)CC1	.	-15.3	1.2	1.1	-12.6	.
CC(C)c1nc(NCc2ccccc2)c(C#N)c2c1CCCC2	8.3	35.7	0.6	1.1	-7.5	-5.8
Cc1cc(C(C)(C)C)oc1C(=O)Nc1ccc(CC(=O)O)cc1	.	1.0	1	1	-2.7	.
O=C(CN(C(=O)CCC(=O)Nc1nccs1)c1cccc(F)c1)NCC1CCCO1 (stereo unspecified)	12.9	19.1	0.8	0.7	30.9	-14.9
CCOC(=O)c1c(C)[nH]c(C(=O)CSc2nnc(C3CC3)n2N)c1C	-2.3	65.8*	0.3	0.3	69.3*	2.1
CC(=O)c1ccc(NC(=O)/C(=C\c2ccccc2)NC(=O)/C=C/c2ccccc2)cc1	-0.1	53.2*	0.5	0.9	12.5	0.6
COCCn1c(SCC(=O)OCc2ccccc2)nc2c1c(=O)[nH]c(=O)n2C	.	-3.4	1	1.1	-8.9	.
SMILES	sEH activator	CYP2C9 inhib	CYP2C9 act	CYP2C19 activ	CYP2C19 inh	sEH inh
CN(C)CC(C)(C)CNS(=O)(=O)c1cccc(Cl)c1Cl	2.8	32.5	0.7	0.2	76.8*	-0.9
O=C1CCNc2cc3ccccc3cc21	-6.8	24.4	0.8	0.5	51.6*	4.7
COc1cccc(NC(=O)NCc2cccn2C)c1	-16.1	4.6	1	0.7	25.7	13.8
Cc1[nH]n(-c2ccccc2)c(=O)c1-c1ccc(Cl)cc1	1.9	45.4	0.5	1	2.7	-2.4
CCC(C)(C)NC(=O)c1ccc(S(=O)(=O)N(C)c2ccccc2OC)cc1	-2.2	64.7*	0.4	0.8	15.0	4.1
O=C(C1CCN(S(=O)(=O)c2ccc(F)cc2)CC1)N1CC=C(c2ccccc2)CC1	.	18.5	0.8	0.8	18.2	.
O=C(NCc1ccco1)c1ccc2nc3sc4c(c3c(=O)n2c1)CCCC4	3.2	40.0	0.6	0.8	18.8	-5.7
CC(=O)c1cccc(NC(=O)c2csc(-n3nc(C)cc3C(F)(F)F)n2)c1	11.3	55.5*	0.4	0.5	50.6*	-11.7
Cc1cccc(NC(=O)c2ccc(NS(=O)(=O)c3c(C)noc3C)cc2)c1	3.1	40.2	0.6	1	4.4	-1.8
CCC(C)C(NC(=O)c1ccccc1NC(=O)c1ccco1)C(=O)NC1CCCCC1 (stereo unspecified)	.	42.2	0.6	0.8	16.9	.
Cc1nn(Cc2ccc(Cl)cc2Cl)c(C)c1NC(=O)NC12CC3CC(CC(C3)C1)C2	-77.8	18.0	0.8	1	1.1	78.5
N#CC(c1cccc(Cl)c1)c1ncc(C(F)(F)F)cc1Cl (stereo unspecified)	6.6	41.1	0.6	0.1	88.8*	-4.5
Cc1cccc(OCc2nc(-c3nonc3N)no2)c1C	.	27.6	0.7	0.3	65.9*	.
CCOC(=O)c1cnn2c(C(F)(F)F)cc(-c3cn(C)nc3C)nc12	0.3	84.7*	0.2	0.4	57.1*	-0.2
C=CC[n+]1c(-c2ccc(OC)c(OC)c2)csc1NNC(=O)Nc1ccccc1	-54.6	20.0	0.8	0.9	11.9	54.5
Cc1ccc(NC(=O)CS(=O)CC(=O)NCC2OCCc3ccccc32)c(C)c1 (stereo unspecified)	-14.1	12.5	0.9	0.7	31.2	14.6
Cc1ccc(-n2nc(C)c3c(-c4cccs4)c(C#N)c(N)nc32)cc1	13.7	47.1	0.5	0.8	22.5	-12.0
Clc1ccc(OCc2nc(-c3ccccn3)no2)c(Br)c1	-11.9	-1.4	1	0.9	8.8	11.7
CCOC(=O)CSc1nc(N(C)C)nc(N(C)C#N)n1	-3.1	.	.	.	.	3.2
COCCN1C(=O)C(=O)/C(=C(/O)c2cccc(S(=O)(=O)N(C)C)c2)C12C(=O)N(C)c1ccccc12 (stereo unspecified)	22.9	83.5*	0.2	1.2	-15.9	-19.6
C=CCn1c(=O)/c(=C/c2ccc(Cl)cc2)s/c1=C(/C#N)c1nnc2n1CCCCC2	4.7	78.3*	0.2	0.6	36.2	-8.1
COc1ccc(C(=O)n2nc(-c3ccccc3)nc2N)cc1OC	5.6	15.0	0.8	0.7	31.9	-2.0
COc1cccc(C(C(=O)NC2CCCCC2)N(CC2CCCO2)C(=O)CNC(=O)c2ccco2)c1 (stereo unspecified)	1.6	.	.	.	.	-2.5
O=C(O)CCCNc1cc(N2CCC3(CC2)OCCO3)c2noc3c2c1C(=O)c1ccccc1-3	-11.5	60.7*	0.4	0.7	25.6	13.2

Bioassay records deposited in PubChem BioAssay by several laboratories.
